Laboratory results taken from the supplement of paper PMC11732987, “Enantioselective OTUD7B fragment discovery through chemoproteomics screening and high-throughput optimisation” (Communications Chemistry, 2025).

Legend:
Assay in all cases: log2 ratio of Biotin-Ahx-Ub-VS probe labelling (fragment/DMSO); higher = less target engagement (more negative = stronger competition), active = hit call of the paper (q ≤ 0.05, log2 ratio ≤ -1)
Details in all cases: compound concentration: 200 uM; treatment time: 3 h
USP34 = USP34 (UniProt Q70CQ2)
Sequence of USP34 (Q70CQ2 whole entry, the tested form may be a part): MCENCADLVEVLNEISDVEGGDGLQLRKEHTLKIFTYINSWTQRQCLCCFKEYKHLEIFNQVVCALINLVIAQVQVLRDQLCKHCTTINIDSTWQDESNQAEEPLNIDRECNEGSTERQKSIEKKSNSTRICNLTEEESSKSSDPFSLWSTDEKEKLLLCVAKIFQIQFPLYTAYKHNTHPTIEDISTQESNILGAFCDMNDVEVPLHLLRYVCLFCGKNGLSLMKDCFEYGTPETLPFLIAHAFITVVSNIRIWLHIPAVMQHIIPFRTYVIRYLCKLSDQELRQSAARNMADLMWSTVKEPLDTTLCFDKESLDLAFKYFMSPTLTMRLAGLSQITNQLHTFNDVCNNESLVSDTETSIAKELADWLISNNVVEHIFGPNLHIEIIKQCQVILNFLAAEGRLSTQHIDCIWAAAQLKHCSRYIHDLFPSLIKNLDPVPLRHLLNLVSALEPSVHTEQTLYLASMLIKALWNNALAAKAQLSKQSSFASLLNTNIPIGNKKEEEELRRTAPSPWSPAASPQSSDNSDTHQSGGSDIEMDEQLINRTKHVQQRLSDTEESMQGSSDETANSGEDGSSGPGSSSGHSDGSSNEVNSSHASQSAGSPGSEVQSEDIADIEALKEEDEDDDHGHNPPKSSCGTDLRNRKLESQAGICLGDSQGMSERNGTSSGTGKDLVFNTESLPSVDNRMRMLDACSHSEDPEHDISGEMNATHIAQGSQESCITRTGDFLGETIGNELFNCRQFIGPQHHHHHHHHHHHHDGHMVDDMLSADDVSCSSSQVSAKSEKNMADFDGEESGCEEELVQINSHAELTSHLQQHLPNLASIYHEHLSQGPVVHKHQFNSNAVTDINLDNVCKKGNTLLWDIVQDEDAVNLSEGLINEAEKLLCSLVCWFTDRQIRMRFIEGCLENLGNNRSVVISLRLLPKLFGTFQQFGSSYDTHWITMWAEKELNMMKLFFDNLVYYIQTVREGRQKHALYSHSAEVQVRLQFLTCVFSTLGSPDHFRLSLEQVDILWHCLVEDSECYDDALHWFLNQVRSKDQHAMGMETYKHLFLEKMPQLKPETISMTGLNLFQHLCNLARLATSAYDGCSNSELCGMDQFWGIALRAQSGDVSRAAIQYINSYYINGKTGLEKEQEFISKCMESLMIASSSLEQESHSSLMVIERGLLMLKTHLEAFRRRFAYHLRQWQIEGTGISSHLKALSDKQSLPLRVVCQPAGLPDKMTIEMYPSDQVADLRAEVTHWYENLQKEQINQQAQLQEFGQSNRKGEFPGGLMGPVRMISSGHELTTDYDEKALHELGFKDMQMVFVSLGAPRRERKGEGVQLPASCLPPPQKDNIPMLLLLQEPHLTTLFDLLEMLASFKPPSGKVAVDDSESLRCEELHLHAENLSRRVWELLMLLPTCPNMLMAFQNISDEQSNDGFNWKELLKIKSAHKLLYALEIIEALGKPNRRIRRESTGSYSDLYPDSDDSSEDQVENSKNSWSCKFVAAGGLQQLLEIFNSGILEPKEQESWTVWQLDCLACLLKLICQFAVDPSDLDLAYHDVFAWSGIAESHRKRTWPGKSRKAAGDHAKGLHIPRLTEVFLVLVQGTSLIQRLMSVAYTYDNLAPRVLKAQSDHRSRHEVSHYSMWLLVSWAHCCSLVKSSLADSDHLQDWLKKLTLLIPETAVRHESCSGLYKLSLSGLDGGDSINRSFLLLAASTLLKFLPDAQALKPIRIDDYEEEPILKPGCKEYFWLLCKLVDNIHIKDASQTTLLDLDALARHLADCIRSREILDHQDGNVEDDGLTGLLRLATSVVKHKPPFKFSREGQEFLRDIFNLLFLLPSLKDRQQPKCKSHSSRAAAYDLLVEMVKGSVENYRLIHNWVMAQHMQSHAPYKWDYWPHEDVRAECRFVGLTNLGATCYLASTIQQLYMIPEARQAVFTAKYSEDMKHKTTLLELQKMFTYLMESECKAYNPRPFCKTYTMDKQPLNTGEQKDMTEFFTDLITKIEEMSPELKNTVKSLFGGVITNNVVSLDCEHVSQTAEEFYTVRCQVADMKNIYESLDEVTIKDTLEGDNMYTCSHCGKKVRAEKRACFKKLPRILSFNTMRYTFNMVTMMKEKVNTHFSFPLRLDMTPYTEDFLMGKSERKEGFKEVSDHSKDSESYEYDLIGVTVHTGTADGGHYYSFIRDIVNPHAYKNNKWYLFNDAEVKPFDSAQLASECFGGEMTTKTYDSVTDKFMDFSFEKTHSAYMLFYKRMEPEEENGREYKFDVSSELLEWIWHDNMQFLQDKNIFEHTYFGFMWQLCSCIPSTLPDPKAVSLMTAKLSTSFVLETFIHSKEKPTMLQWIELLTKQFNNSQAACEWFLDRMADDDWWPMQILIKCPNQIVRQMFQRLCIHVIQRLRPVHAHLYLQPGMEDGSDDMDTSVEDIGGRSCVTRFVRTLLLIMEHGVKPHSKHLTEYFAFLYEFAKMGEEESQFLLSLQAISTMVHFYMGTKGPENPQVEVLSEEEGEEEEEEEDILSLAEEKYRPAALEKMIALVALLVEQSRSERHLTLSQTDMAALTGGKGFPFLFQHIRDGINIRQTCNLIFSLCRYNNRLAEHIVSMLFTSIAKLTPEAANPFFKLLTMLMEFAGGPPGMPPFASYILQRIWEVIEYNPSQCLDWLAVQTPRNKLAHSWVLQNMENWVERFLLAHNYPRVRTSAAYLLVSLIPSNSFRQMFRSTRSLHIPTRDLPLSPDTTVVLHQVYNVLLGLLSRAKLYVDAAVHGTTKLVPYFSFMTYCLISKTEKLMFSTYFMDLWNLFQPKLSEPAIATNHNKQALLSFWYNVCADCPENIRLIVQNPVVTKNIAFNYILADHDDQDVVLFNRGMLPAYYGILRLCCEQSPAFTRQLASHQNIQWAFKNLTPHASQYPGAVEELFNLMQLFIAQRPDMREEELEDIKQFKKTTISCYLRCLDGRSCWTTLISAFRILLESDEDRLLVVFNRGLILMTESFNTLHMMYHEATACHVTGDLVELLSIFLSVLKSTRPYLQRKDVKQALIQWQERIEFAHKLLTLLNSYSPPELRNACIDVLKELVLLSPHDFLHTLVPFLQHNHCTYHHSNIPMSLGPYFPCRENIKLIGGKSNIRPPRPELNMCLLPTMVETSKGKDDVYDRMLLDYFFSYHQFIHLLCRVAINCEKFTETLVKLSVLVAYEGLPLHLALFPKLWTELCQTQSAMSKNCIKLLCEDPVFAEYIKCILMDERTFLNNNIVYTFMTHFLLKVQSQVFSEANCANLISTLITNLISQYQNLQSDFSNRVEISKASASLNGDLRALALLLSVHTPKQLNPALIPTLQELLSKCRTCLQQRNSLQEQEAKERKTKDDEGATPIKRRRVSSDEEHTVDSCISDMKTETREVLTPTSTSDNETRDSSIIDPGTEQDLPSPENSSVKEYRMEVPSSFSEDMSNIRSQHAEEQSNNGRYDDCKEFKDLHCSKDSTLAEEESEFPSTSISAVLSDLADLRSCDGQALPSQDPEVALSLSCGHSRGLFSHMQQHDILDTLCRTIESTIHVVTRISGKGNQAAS
Procedure, shortened: (§1)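 Global-median-normalised Spectronaut label-free quantities were compared by unpaired t-test, and values are average log2 ratios of fragment over vehicle. Only proteins with ≥2 unique peptides were used. HEK293T lysate (495 µg per sample) was treated in triplicate with fragment at 200 µM or vehicle for 3 h and then with Biotin-Ahx-Ub-VS at 0.5 µM final for 1 h. Labelled DUBs were then NeutrAvidin-enriched, digested with LysC and trypsin, and run by diaPASEF LC-MS/MS.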

USP36 = target: T1, USP36 (UniProt Q9P275)
T1 sequence (whole entry): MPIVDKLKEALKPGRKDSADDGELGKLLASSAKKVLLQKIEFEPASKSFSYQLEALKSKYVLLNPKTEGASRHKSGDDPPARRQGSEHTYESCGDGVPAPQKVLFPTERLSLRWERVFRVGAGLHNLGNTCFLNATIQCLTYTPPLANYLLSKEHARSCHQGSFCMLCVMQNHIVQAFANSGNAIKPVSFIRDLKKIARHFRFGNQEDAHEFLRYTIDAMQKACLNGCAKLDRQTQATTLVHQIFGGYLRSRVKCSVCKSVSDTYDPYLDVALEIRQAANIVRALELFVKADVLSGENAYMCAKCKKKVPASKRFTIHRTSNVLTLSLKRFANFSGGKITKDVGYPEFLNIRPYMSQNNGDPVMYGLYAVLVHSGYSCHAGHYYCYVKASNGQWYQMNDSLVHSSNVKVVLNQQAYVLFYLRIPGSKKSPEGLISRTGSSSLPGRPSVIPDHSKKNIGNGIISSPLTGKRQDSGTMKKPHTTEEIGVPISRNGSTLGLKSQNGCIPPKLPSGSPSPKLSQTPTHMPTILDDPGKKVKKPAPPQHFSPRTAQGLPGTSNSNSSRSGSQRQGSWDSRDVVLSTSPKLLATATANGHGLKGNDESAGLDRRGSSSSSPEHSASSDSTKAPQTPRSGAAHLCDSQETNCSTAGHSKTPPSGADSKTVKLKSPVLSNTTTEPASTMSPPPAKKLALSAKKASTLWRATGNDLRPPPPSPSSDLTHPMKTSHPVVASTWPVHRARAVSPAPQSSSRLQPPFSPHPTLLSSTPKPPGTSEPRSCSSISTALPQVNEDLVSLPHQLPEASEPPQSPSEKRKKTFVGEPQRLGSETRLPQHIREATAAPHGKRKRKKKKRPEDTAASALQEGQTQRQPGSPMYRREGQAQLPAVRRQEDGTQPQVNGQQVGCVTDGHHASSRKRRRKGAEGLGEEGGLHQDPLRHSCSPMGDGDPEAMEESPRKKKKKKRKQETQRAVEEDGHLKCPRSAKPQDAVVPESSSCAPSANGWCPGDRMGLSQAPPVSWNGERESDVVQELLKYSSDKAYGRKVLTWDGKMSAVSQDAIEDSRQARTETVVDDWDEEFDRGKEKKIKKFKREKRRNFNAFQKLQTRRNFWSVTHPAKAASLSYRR
Procedure, shortened: as §1

USP38 = target: T2, USP38 (UniProt Q8NB14)
T2 sequence (whole entry): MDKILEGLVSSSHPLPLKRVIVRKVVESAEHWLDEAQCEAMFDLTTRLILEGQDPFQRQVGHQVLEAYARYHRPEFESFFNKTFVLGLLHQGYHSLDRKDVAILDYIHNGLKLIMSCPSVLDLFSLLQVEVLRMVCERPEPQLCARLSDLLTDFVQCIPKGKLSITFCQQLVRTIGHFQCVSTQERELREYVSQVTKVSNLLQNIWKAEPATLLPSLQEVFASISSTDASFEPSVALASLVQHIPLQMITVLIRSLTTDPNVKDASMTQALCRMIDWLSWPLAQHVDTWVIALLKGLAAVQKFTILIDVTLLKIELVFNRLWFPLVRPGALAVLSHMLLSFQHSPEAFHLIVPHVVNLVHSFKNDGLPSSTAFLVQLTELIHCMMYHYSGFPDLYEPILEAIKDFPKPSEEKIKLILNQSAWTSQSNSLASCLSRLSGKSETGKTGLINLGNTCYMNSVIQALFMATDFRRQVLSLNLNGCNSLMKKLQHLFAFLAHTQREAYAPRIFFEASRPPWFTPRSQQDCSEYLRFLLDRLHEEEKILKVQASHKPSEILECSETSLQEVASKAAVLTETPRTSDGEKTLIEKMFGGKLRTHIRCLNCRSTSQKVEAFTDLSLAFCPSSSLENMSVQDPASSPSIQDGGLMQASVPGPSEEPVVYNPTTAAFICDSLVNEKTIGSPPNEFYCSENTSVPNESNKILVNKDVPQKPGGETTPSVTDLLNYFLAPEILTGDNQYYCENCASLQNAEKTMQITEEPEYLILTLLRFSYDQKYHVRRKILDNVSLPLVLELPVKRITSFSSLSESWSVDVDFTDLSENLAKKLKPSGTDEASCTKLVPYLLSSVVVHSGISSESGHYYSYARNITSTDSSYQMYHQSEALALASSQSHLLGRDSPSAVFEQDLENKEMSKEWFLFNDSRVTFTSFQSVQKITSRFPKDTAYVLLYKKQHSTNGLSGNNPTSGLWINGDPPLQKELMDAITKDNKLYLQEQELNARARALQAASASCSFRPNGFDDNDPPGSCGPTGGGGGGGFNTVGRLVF
Procedure, shortened: as §1

USP39 = target: T3, USP39 (UniProt Q53GS9)
T3 sequence (whole entry): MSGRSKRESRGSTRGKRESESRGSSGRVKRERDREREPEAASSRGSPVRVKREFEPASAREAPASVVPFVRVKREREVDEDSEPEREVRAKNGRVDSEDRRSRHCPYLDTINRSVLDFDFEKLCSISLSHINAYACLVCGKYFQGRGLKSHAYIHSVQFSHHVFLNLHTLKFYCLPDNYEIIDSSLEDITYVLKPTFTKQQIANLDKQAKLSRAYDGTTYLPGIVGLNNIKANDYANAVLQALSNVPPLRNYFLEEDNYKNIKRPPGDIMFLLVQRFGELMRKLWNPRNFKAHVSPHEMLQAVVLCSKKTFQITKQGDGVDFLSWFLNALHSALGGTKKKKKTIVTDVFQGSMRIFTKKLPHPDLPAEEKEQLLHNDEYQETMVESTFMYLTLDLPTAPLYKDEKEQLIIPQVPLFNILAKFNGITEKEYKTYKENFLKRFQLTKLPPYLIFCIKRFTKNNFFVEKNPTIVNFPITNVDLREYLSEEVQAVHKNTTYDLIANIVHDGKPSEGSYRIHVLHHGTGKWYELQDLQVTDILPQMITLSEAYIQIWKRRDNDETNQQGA
Procedure, shortened: as §1

USP4 = target: T4, USP4 (UniProt Q13107)
T4 sequence (whole entry): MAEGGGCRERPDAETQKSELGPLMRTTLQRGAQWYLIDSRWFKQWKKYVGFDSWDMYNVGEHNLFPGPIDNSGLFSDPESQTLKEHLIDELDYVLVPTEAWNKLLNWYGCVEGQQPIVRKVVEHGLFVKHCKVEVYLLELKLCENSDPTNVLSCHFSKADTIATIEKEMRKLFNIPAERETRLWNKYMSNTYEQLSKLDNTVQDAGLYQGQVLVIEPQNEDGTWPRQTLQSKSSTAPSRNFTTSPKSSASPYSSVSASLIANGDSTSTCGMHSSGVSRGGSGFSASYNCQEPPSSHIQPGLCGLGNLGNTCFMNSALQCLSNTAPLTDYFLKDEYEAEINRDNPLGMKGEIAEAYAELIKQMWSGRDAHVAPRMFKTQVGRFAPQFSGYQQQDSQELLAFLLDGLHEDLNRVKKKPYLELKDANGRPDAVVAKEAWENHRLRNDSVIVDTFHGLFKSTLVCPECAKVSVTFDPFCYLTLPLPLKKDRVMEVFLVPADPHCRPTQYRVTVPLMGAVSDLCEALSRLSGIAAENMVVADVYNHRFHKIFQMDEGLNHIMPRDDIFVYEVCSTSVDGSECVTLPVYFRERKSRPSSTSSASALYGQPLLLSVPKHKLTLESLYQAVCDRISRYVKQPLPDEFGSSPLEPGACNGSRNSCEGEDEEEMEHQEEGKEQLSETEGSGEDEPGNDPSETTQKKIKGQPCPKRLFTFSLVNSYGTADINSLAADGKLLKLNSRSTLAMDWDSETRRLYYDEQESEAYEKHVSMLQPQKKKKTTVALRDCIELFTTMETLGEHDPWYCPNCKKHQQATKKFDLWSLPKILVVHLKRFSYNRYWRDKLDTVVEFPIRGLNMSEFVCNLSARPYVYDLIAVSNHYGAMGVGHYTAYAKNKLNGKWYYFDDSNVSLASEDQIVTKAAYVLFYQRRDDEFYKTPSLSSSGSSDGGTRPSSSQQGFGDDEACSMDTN
Procedure, shortened: as §1

Measured: log2 ratio of Biotin-Ahx-Ub-VS probe labelling

CC(NC(=O)CCl)c1cccc2ccccc12 (stereo not given)
inactive: USP34 -0.0995 | USP36 -0.062 | USP38 0.0489 | USP39 0.171 | USP4 -0.154
